This note sets out measurements from the OligoGym collection.
Also: reference of the scale not given here.

One assay addresses FUT7. As to the kind of experiment: pooled miR-30 sensor sort-seq; sequence = guide strand. The following applies: shRNA.
As for TTGCGCCAGAATTTCTCCGTAA, the sensor-assay potency score (higher = more potent) was -0.526.
On the same count and under the same terms, for AACAGTCGCACGCGGAGCCTGT the value was -1.06.
On the same count and under the same terms, next, TTGGCACTCAGGTGGCAGCGGG: -1.03; TATCGGCTCTCATTCATGCCAG: -0.795; TCGGTGAACAGTCGCACGCGGA: -1.48.
Sequence TCAAAGGACAGGTAGAAGCGGT showed a sensor-assay potency score (higher = more potent) of 0.117.
Same read-out and setting: next, AAAGATGTCCGAGTCGCGCCGG: -0.517; TCCTCATAGACTTGGCTGCGGG: -1.76.
On the same count and under the same terms, for AAAGTCATCCACATGCACGAAG the value was -0.891.
For the sequence TTGAAGATGCCTCGGAGGTGGC, the sensor-assay potency score (higher = more potent) was -0.867.
On to TTGATTTCGACACCCAGCCCTT, for which the sensor-assay potency score (higher = more potent) was -1.26.
In the case of TCAAGGTCCTCATAGACTTGGC, the sensor-assay potency score (higher = more potent) is -0.439.
The same measure, in the same setting: for TAGCGGTCACAGATGGCACAGA the value was -0.787.
On the same count and under the same terms, next, TAATGTAGTCGCGGTGCTGAGA: -0.815; TTCTCCGTAATGTAGTCGCGGT: -0.562; TCTCCGTAATGTAGTCGCGGTG: -1.48.
For the sequence TAGGGCACAAAGATGTCCGAGT, the sensor-assay potency score (higher = more potent) was -0.24.
Same read-out and setting: next, TTTCTCCGTAATGTAGTCGCGG: -0.338; TCATCCACATGCACGAAGGCGT: -0.506; TGTCGCTGGGCAGCTCTGGGGG: -1.3.
Still for that read-out and setting: for AAGATGTCCGAGTCGCGCCGGT the value was -0.72; for TCACAGATGGCACAGAAACGTT, -1.59; for TTGGTATCGGCTCTCATTCATG, -1.57.
For the sequence ATAGGGCACAAAGATGTCCGAG, the sensor-assay potency score (higher = more potent) was -0.929.

The target of a further assay is FXN. The description is as above. The settings on record: shRNA.
As to TAAGGCTTTAGTGAGCTCTGCG, the sensor-assay potency score (higher = more potent) worked out at 0.283.
The sequence TTGCTTGTTTGGCGTCTGCTTG displayed a sensor-assay potency score (higher = more potent) of -0.812.
Same read-out and setting: next, TTTGACATTCCAAATCTGGTTG: -0.256.
Still for that read-out and setting: for ATAACGCTTAGGTCCACTGGAT the value was -1.03; for TAGGTGGTCTCATCTAGAGAGC, -1.48; for TAACGCTTAGGTCCACTGGATG, -1.46.
TTAAAAATCAGAACTTGGGGGC: the sensor-assay potency score (higher = more potent) worked out at 0.521.
Sequence TAGTCTTTCATAGGTGGTCTCA registered a sensor-assay potency score (higher = more potent) of -0.873.
The same measure, in the same setting: for ATCAAATAGACACTCTGCTTTT the value was -1.04; for TTGACAGTTAAGACACCACTCC, -0.462; for TGTTGATCACATAGGTTCCTAG, -0.584.
On the same count and under the same terms, next, TTGTTTGGCGTCTGCTTGTTGA: -0.937.
Same read-out and setting: next, TGCTTGTTGATCACATAGGTTC: -0.833; TCTGCTAGTCTTTCATAGGTGG: 0.437; TGGTCTCATCTAGAGAGCCTGG: -1.32.
